# Bim-Mcl-1: inhibitors of Bim-Mcl-1 interaction, human | Q07820 | Bead-based flow cytometry, Bim peptide-Mcl-1 binding | inhibition, % at 10 µM | 190,000 tested, 0.1% active | AID 1009; in the data active = inhibition above about 40%;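 note: 0% = no compound tracer wells and 100% = peptide blocker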
# Target sequence (Q07820 whole entry, looked up): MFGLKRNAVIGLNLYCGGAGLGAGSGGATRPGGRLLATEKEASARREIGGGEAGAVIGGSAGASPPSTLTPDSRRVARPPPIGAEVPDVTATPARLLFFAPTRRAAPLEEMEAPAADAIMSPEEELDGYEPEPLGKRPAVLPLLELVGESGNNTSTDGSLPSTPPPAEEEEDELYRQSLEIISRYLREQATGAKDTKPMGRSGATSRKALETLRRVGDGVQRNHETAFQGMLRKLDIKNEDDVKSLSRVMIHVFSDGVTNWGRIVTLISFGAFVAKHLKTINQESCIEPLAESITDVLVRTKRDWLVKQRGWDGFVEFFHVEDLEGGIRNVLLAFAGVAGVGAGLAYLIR
# L929 necroptosis: L929 zVAD cell death inhibition | viability rescue, % at 10 µM | L929 zVAD necroptosis rescue, ATP luminescence, 24 h; with zVAD 60 µM | 220,000 tested, 0.38% active;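 active = activation, scaled between plate controls, above about 75%, limit read from the data; inactive = activation under that limit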;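 note: 0% = zVAD with DMSO and 100% = DMSO alone without zVAD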
# Mcl1-Noxa inh: Mcl-1/Noxa interaction inhibition; TR-FRET Mcl-1/Noxa peptide binding, 2 h; 220,000 tested, 1.5% active; inhibition, % at 21.7 µM; AID 1022; Q07820;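 active = compounds that cut the protein-peptide binding signal by more than 50% relative to plate controls in a single-dose test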;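 note: His-tagged Mcl-1 with rhodamine Noxa BH3 peptide and terbium anti-His antibody; 0% = Mcl-1 plus Noxa peptide wells and 100% = peptide-only wells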
# TNF necrop inh: TNF-alpha cell death inhibition in Jurkat FADD-/- cells; Jurkat FADD-/- TNF necroptosis rescue, ATP luminescence, 24 h; 0 = TNF only, 100 = no-TNF cells; activation (protection from cell death), % at 10 µM; 220,000 tested, 0.068% active; AID 463075;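 active = activation, meaning protection from cell death, of at least 50% relative to plate controls; inactive = activation below 50%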;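 note: necroptosis triggered by 40 ng/mL TNF-alpha added together with compound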
# Calpain2 inh: inhibitors of pig calpain II; purified calpain II, fluorogenic peptide substrate, 30 min; inhibition, % at 16 µM; 220,000 tested, 0.37% active;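 active = inhibition above about 50%, limit read from the data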
# Mcl1-Bid inh: Mcl-1/Bid interaction inhibition; Q07820; TR-FRET Mcl-1/Bid-Dy647 peptide binding, 1536-well; inhibition, % at 21.7 µM; 220,000 tested, 0.97% active;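 active = compounds that cut the binding signal by more than half at the single screening dose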;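 note: His-tagged Mcl-1 with europium anti-His antibody binding Bid BH3 peptide; 0% = Mcl-1 plus peptide wells and 100% = peptide-only wells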
# Starred values were filed as active, the others as inactive; i = inactive; nt = not tested or not shown. An excerpt weighted towards active compounds, which were near 2.8% of everything screened.
SMILES,Bim-Mcl-1,L929 necroptosis,Mcl1-Noxa inh,TNF necrop inh,Calpain2 inh,Mcl1-Bid inh
CCOC(=O)c1sc2ncn(/N=C/c3ccc(O)c(OC)c3)c(=O)c2c1C,0.0,2.9,53.1*,-2.2,-83.0,15.1
Cc1cccc(N2CCN(C(=O)Cn3sc4nc(C)cc(C)c4c3=O)CC2C)c1 (centres undefined),-4.0,0.7,58.7*,-5.0,-48.1,-51.8
COC(=O)c1ccc2nc(NC(=O)C3CCCCC3)sc2c1,1.0,1.2,-15.9,1.4,-7.1,-5.9
CC1CCCCC1NC1=NCCCS1 (centres undefined),0.0,2.0,9.6,0.9,-20.8,-9.0
c1cncc(-c2nn3c(Cn4nnc5ccccc54)nnc3s2)c1,-6.0,-0.2,19.1,-1.6,-15.2,1.0
Oc1c(Br)cc(C=Nc2ccc3nc(-c4ccccc4)[nH]c3c2)c(O)c1Br,4.0,5.0,94.1*,-4.4,i,-64.3
CCOC(=O)N1CCN(C(=O)c2cccn3c(=O)c4c5c(sc4nc23)CCCC5)CC1,-3.0,1.1,12.4,-0.6,-27.9,-17.6
CC1CCC2(CC1)NC(=O)N(CC(=O)Nc1sc3c(c1C(N)=O)CCC3)C2=O (centres undefined),3.0,2.3,64.4*,0.9,-67.0,-84.1
COc1cc(/C=C2\SC(c3ccccc3)=NC2=O)cc(Cl)c1O,0.0,-1.0,73.3*,-8.5,-22.2,-75.2
O=C(Nc1ccc(C(=O)NC2CCCCC2)cc1)c1cccnc1,-3.0,0.8,2.4,-0.9,20.4,-2.5
CCOC(=O)CSc1ncc(-c2ccc([N+](=O)[O-])cc2)[nH]1,-3.0,1.8,15.9,1.7,0.2,-17.6
C(=N\c1nc2ccccc2n1Cc1ccccc1)/c1cccs1,-1.0,-0.7,20.1,-0.6,-11.9,50.7*
Cc1ccc(C(=O)Nc2cccc(C(F)(F)F)c2)cc1NC(=O)c1nccnc1N,nt,2.8,10.5,0.1,-49.4,-49.0
CCN(CC)c1nc(N)nc(N(c2ccccc2)c2ccccc2)n1,79.0*,-0.2,-4.2,-0.1,8.6,-4.0
COC(=O)/C(=C/c1cn(C(C)=O)c2ccccc12)[N+](=O)[O-],nt,0.1,61.0*,-0.8,7.0,-7.9
CCC(=O)OC1(C#CCOc2ccc(OC)cc2)CCN(C)CC1,4.0,0.3,10.4,-0.4,9.4,53.5*
CN(C)c1ccc(NC(=O)COC(=O)c2cc(Cl)ccc2[N+](=O)[O-])cc1,-3.0,0.1,53.5*,0.8,6.4,-45.7
O=c1cc(O)c2ccc(O)cc2o1,-7.0,-0.1,-14.9,0.2,-16.3,-17.4
O=S(=O)(N/N=C/c1c(F)cccc1Cl)c1ccccc1,0.0,0.5,6.0,-6.0,15.4,1.0
Cc1noc2ncnc(SCc3ccc(C(F)(F)F)cc3)c12,nt,0.4,10.6,-3.7,-11.8,69.4*
Cc1ccc(S(=O)(=O)NCC2(c3ccccc3)CCOCC2)cc1,-4.0,1.6,-8.1,0.7,10.1,-8.9
COc1ccc(C(=S)N2CCOCC2)cc1OS(=O)(=O)c1ccccc1[N+](=O)[O-],-9.0,-0.4,5.1,0.2,11.2,-19.9
O=C(O)c1cccc(S(=O)(=O)Nc2ccc([N+](=O)[O-])cc2O)c1,nt,-0.6,-11.9,-0.4,-13.9,-110.0
COc1ccccc1N1CCN(C(=O)c2ccc3nc(-c4ccco4)c(-c4ccco4)nc3c2)CC1,-5.0,0.3,63.1*,-0.8,-158.3,-44.8
CC1CCC2(CC1)NC(CO)(CO)CO2 (centres undefined),-6.0,-0.3,5.0,-1.2,10.1,-7.9
Cn1c(=O)oc2cc(S(=O)(=O)N3CCCC(C(=O)NCc4ccc5c(c4)OCO5)C3)ccc21 (centres undefined),0.0,-0.9,20.9,0.5,-32.4,52.6*
Cc1noc(C)c1C(=O)OC(C)C(=O)Nc1ccc(S(=O)(=O)NC(C)C)cc1 (centres undefined),-5.0,0.2,9.3,2.3,-5.8,-25.0
CCC(C)NC(=O)c1ccccc1NS(=O)(=O)c1ccc(OC)c(OC)c1 (centres undefined),0.0,-0.1,14.6,-0.1,-54.9,18.3
